A selection: hits, their analogues and other compounds. The true share with any hit is near 6.6%.
MPTP block: inhibitors of mitochondrial permeability transition pore; isolated mouse mitochondria, Ca2+ swelling absorbance, 30 min; inhibition, % at 10 µM; 1.4% of 360,000 active;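 active = inhibition of 50% or more, scaled per plate between neutral and stimulator controls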;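 also: 0% = DMSO wells given calcium and 100% = 1 mM EGTA wells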
Beta apoptosis: beta cell apoptosis inhibition | INS-1E cytokine-induced death, ATP luminescence, 48 h; percent of positive-control rescue, neutral wells zero | AID 435005 | 0.8% of 300,000 active | protection from apoptosis, % (concentration not given with the values);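 active = Every replicate reaches about 75%, or at least half do and their mean reaches it too, limit read from the data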;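 also: 0% = cytokine-treated negative control wells and 100% = positive control rescue; higher means more ATP so stronger rescue from cytokine killing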
Gli-Sufu antag: blocks Gli-Sufu signaling in a luciferase reporter | AID 588413 | Sufu-KO-LIGHT fibroblasts, Gli luciferase reporter luminescence | inhibition, % at 5 µM | 0.74% of 340,000 active;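 active = inhibition above about 55%, limit read from the data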;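 also: 0% = DMSO-treated cells and 100% = wells with medium but no cells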
GRIN3A LBD mod: NR3A (human) ligand-binding domain modulation. NR3A LBD differential scanning fluorimetry, Tm shift; 0% = protein alone, 100% = glycine-bound protein. Tm shift relative to glycine control, % at 25 µM. 2.5% of 340,000 active. AID 1259313;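 active = melting temperature shift of at least 10% of the positive control shift, at one fixed dose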
CSC inhib: cancer stem cell inhibition | 1.1% of 300,000 active | inhibition, % at 7.5 µM | AID 2717 | cancer stem cell-like cells viability, luminescence; in the data active = inhibition above about 75%; tested in HMLE shEcad cells
Mdm2 MdmX PPI: human Mdm2/MdmX binding inhibition; AID 485346; inhibition, % at 8 µM; O15151+Q00987; 3% of 330,000 active; SaOS-2 split-luciferase Mdm2/MdmX complementation, luminescence;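 active = inhibition of at least 50% at 8 µM in the primary screen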
Gli-Sufu confirm: Gli-SUFU antagonism confirmation, single concentration; AID 602428; inhibition, % at 5 µM; Sufu-KO-LIGHT cells, Gli luciferase reporter, luminescence; 40% of 2,500 active; shares compounds with Gli-Sufu antag;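 active = mean inhibition at 5 µM reaching about 45%, limit read from the data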;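 also: plate controls were DMSO-treated cells for no effect and wells lacking cells for full effect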
SufuKO cytotox: cytotoxicity counter-screen for Gli-SUFU antagonists; 32% of 2,500 active; cytotoxicity, % at 5 µM; shares compounds with Gli-Sufu antag; Sufu-KO-LIGHT cells cytotoxicity, ATP luminescence;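 active = mean cytotoxicity at 5 µM above about 25%, limit read from the data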;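 also: cells exposed to compound overnight for roughly 16 to 18 hours; plate controls were DMSO wells with cells for no effect and medium without cells for full effect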
Wnt3a counter: Wnt3a reporter inhibition counter-screen | shares compounds with Gli-Sufu antag | Wnt-LIGHT cells, Wnt3a-driven luciferase reporter, luminescence | inhibition, % at 6.25 µM | 20% of 2,500 active;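 active = mean inhibition above about 25%, limit read from the data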
Numbers without * were called inactive; / = no result given.

SMILES	MPTP block	Beta apoptosis	Gli-Sufu antag	GRIN3A LBD mod	CSC inhib	Mdm2 MdmX PPI	Gli-Sufu confirm	SufuKO cytotox	Wnt3a counter
Cc1cccc(NC(=O)c2cnn(-c3ccc(F)cc3)c2C2CCNCC2)c1C	0	-6	55	1	-13	26	18	-1	11
O=C(N/N=C/c1cn(CCOc2ccccc2)c2ccccc12)c1ccncc1	1	4	55	-10	0	3	18	-1	14
CC(C)(C)c1ccc(OCCCN2CCCC2)cc1	2	-7	57*	2	34	22	25	-2	-27
CCOc1ccc(NS(=O)(=O)c2ccc(C(=O)NCCN3CCOCC3)cc2)cc1	1	0	2	3	/	-22	/	/	/
Cc1ccc2c(c1)S/C(=C/c1ccc[n+](C)c1)N2CCO	0	95*	55*	1	1	-3	35	3	-6
C=CCn1c(SCC(=O)NC2CCCC2)nc2ccccc21	-2	/	/	/	/	/	/	/	/
COc1ccc(NS(=O)(=O)c2ccc(C(=O)N3CCC(C)CC3)cc2)cc1	0	7	34	1	-18	24	/	/	/
CCOC(=O)C1(CCOc2ccccc2)CCN(Cc2ccncc2)CC1	-2	6	19	-2	23	6	/	/	/
NNC(=O)c1csc(-c2cccc(C(F)(F)F)c2)n1	2	1	95*	1	-6	8	23	2	-6
COc1cc(OC)cc(-c2c(-c3ccsc3)c3cc(Br)ccc3n2C)c1	0	-2	-3	2	40	2	/	/	/
Cn1nnnc1SCCNCc1ccccc1OCc1ccc(Cl)cc1	2	-4	12	-5	19	-2	/	/	/
Cc1ccc(-c2c[n+](CC(=O)c3ccc(Br)cc3)c3n2CCCCC3)cc1	2	57	77*	0	-8	30	78*	33*	-21
Cn1c(N)c(C(=O)COC(=O)C2(c3cccc(F)c3)CCCC2)c(=O)n(C)c1=O	-3	-5	99*	-38	-15	-6	15	2	-7
CC(C)c1ccc(N2C(=O)CC(Sc3ncn[nH]3)C2=O)cc1 (stereo not drawn)	1	/	-4	-1	-9	14	/	/	/
Cc1ccc(NC2CCCN(C(=O)c3ccc(-n4ccnc4)cc3)C2)cc1C (stereo not drawn)	1	-2	-1	0	-3	-2	/	/	/
CCCN1C(=O)/C(=C/c2ccc(C)s2)SC1=Nc1ccc(OC)cc1	-7	2	6	-1	16	10	/	/	/
COCCN(Cc1cc2cc3c(cc2nc1Cl)OCO3)C(=O)Nc1ccc(OC)cc1	43	17	55	0	-9	16	29	-1	-20
COc1ccc(CNC(=O)CN2CCC(NC(=O)c3ccc(OC)cc3)CC2)cc1	0	/	62*	-3	/	12	26	11	-28
O=C(c1ccco1)N1CCN(c2ccnc3cc(Cl)ccc23)CC1	2	-4	54	-1	-3	11	42	9	-22
CCCN(CCC)CC(C)(C)NS(=O)(=O)c1ccc(Cl)cc1	1	1	12	1	-4	17	/	/	/
O=C(NC1CCN(Cc2ccccc2)CC1)C1CCN(S(=O)(=O)c2cccc3nsnc23)CC1	-1	1	59*	0	1	28	19	29*	-5
CC(C)NC(=O)c1ccc2c(c1)N(CC(=O)Nc1ccccc1F)C(=O)C(C)(C)O2	0	3	16	-3	-12	14	/	/	/
CC(C)(C)CC(=O)Nc1cc(S(=O)(=O)N2CCCCCC2)ccc1Cl	2	/	60*	-1	/	25	17	5	-20
Cc1oc(-c2cccc(Cl)c2)nc1CN1CCC(C(=O)N2CCN(c3ccccc3F)CC2)CC1	11	3	84*	-4	22	47	28	21	-37
COc1ccc(-n2cc(CNCc3cccnc3)c(-c3cccc(F)c3)n2)cc1	2	4	/	0	-3	5	/	/	/
SMILES	MPTP block	Beta apoptosis	Gli-Sufu antag	GRIN3A LBD mod	CSC inhib	Mdm2 MdmX PPI	Gli-Sufu confirm	SufuKO cytotox	Wnt3a counter
COc1ccc(Br)cc1C(=O)NC(=S)Nc1ccc(CN2CCOCC2)cc1	-1	10	50	-12	2	40	20	12	-17
CCOC(=O)C1=NN(c2ccc(C)cc2)CC1C(=O)OC (stereo not drawn)	2	0	5	-2	-4	24	/	/	/
OC(CNCc1cccc(Cl)c1)c1ccccc1 (stereo not drawn)	-2	1	7	0	-3	24	/	/	/
O=C(CSC(=S)N1CCCC1)c1cc(Br)cc(Br)c1O	/	0	85*	-4	-19	-12	9	9	-29
CCN1C/C(=C\c2cc(OC)c(OC)c(OC)c2)C2=NN(c3ccccc3)C(c3cc(OC)c(OC)c(OC)c3)C2C1 (stereo not drawn)	0	/	53	-1	/	/	30	17	-9
COc1cc(C(=O)N2CCN(c3ncnc4sc(C)c(C)c34)CC2)cc(OC)c1OC	2	43	57*	-10	-4	30	54*	31*	-22
CCOC(=O)N1CCN(S(=O)(=O)c2ccc(C(=O)Nc3nc4ccccc4s3)cc2)CC1	43	16	-2	1	29	9	/	/	/
COC(=O)c1c(C)oc2ccc(N(C(=O)c3ccncc3)S(=O)(=O)c3ccccc3)cc12	10	/	10	-2	2	35	/	/	/
CCCCN1C2=NCCCN2c2cc(C)c(C)cc21	1	7	64*	-7	-3	-1	67*	39*	29*
CCCCN(C(C)=O)c1ccc2c(c1)C1CC2CCN1C(=O)OCc1ccccc1 (stereo not drawn)	6	/	56*	-4	/	/	64*	31*	3
COCCCNC(=S)N1CCN(S(=O)(=O)c2ccc(OC)cc2)CC1	-1	5	69*	-1	-4	28	11	16	-6
Cc1cc(-c2cccs2)c2c(n1)sc1c(=O)[nH]c(=O)[nH]c12	0	2	84*	-2	-11	18	4	31*	-27
COc1ccc2c(c1OC)C(=O)OC2Nc1nc(-c2ccc([N+](=O)[O-])cc2)cs1 (stereo not drawn)	0	-1	-15	-3	-3	-9	/	/	/
COc1ccc(CN(C)CCCn2cnc3c(SC)ncnc32)cc1OC	-1	/	/	/	/	/	/	/	/
